This is one part of a sample in which the strongest signals are shown more often than they occur.
Tests used:
Experiment in all cases: glycan array binding signal (z-score within array); higher = stronger binding
Conditions in all cases: glycan notation: IUPAC condensed, linker removed
[1] = target: Fuc(a1-2)Gal(b1-3)GalNAc(b1-3)Gal(a1-4)Gal(b1-4)Glc
Method in brief: (§1)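 Negative Z-scores can be read as non-binding. The Z-score is calculated within each array and then averaged across arrays of one protein sequence at different concentrations or buffers and across linkers. Arrays, 3228 in all, were curated from the Consortium for Functional Glycomics database and kept only where the protein sequence was available.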

Fuc(a1-2)Gal(b1-4)GlcNAc = target: Fuc(a1-2)Gal(b1-4)GlcNAc
Method in brief: as §1

[2] = target: Fuc(a1-2)Gal(b1-4)GlcNAc(b1-3)Gal(b1-4)GlcNAc
Method in brief: as §1

[3] = target: Fuc(a1-2)[Gal(a1-3)]Gal(b1-4)Glc
Method in brief: as §1

[4] = target: Fuc(a1-2)[Gal(a1-4)]Gal(b1-4)GlcNAc
Method in brief: as §1

[5] = target: Fuc(a1-2)[GalNAc(a1-3)]Gal(b1-4)GlcNAc
Method in brief: as §1

[6] = target: Fuc(a1-3)[Gal(b1-4)]GlcNAc(b1-2)Man(a1-6)[Gal(b1-4)GlcNAc(b1-2)Man(a1-3)]Man(b1-4)GlcNAc(b1-4)GlcNAc
Method in brief: as §1

[7] = target: Fuc(a1-3)[Gal3S(b1-4)]GlcNAc6S
Method in brief: as §1

Gal(b1-3)Gal(b1-4)GlcNAc = target: Gal(b1-3)Gal(b1-4)GlcNAc
Method in brief: as §1

Gal(b1-4)Glc6S = target: Gal(b1-4)Glc6S
Method in brief: as §1

[8] = target: Gal(b1-4)GlcNAc(b1-2)Man(a1-3)[Gal(b1-4)GlcNAc(b1-2)Man(a1-6)]Man(b1-4)GlcNAc(b1-4)GlcNAc
Method in brief: as §1

[9] = target: Gal(b1-4)GlcNAc(b1-3)[Gal(b1-4)GlcNAc(b1-6)]Gal(b1-4)GlcNAc
Method in brief: as §1

[10] = target: Gal(b1-4)GlcNAc(b1-6)[Gal(b1-3)]GalNAc
Method in brief: as §1

[11] = target: Gal3S(b1-4)[Fuc(a1-3)]Glc
Method in brief: as §1

Gal3S6S(b1-4)GlcNAc6S = target: Gal3S6S(b1-4)GlcNAc6S
Method in brief: as §1

GlcNAc(b1-3)GalNAc = target: GlcNAc(b1-3)GalNAc
Method in brief: as §1

[12] = target: GlcNAc(b1-3)[GlcNAc(b1-4)][GlcNAc(b1-6)]GlcNAc
Method in brief: as §1

[13] = target: Man(a1-2)Man(a1-3)[Man(a1-2)Man(a1-6)]Man
Method in brief: as §1

[14] = target: Neu5Ac(a2-3)Gal(b1-4)GlcNAc(b1-3)Gal(b1-4)[Fuc(a1-3)]GlcNAc
Method in brief: as §1

[15] = target: Neu5Ac(a2-8)Neu5Ac(a2-8)Neu5Ac
Method in brief: as §1

[16] = target: Fuc(a1-2)Gal(b1-3)GlcNAc(b1-3)[Neu5Ac(a2-6)Gal(b1-4)GlcNAc(b1-6)]Gal(b1-4)Glc
Method in brief: as §1

[17] = target: Fuc(a1-2)Gal(b1-4)[Fuc(a1-3)]GlcNAc(b1-2)Man(a1-3)[Fuc(a1-2)Gal(b1-4)[Fuc(a1-3)]GlcNAc(b1-2)Man(a1-6)]Man(b1-4)GlcNAc(b1-4)GlcNAc
Method in brief: as §1

[18] = target: Fuc(a1-2)[GalNAc(a1-3)]Gal(b1-3)GalNAc(a1-3)[Fuc(a1-2)]Gal(b1-4)GlcNAc
Method in brief: as §1

[19] = target: Fuc(a1-2)[GalNAc(a1-3)]Gal(b1-3)GlcNAc
Method in brief: as §1

[20] = target: Fuc(a1-3)[Gal(b1-4)]Glc6S
Method in brief: as §1

[21] = target: Gal(b1-3)Gal(b1-4)GlcNAc(b1-2)Man(a1-3)[Gal(b1-3)Gal(b1-4)GlcNAc(b1-2)Man(a1-6)]Man(b1-4)GlcNAc(b1-4)GlcNAc
Method in brief: as §1

[22] = target: Gal(b1-3)[Fuc(a1-4)]GlcNAc
Method in brief: as §1

[23] = target: Gal(b1-3)[Neu5Ac(a2-6)]GalNAc
Method in brief: as §1

Gal(b1-4)GlcNAc = target: Gal(b1-4)GlcNAc
Method in brief: as §1

[24] = target: Gal(b1-4)GlcNAc(b1-2)Man(a1-3)Man(b1-4)GlcNAc(b1-4)GlcNAc
Method in brief: as §1

[25] = target: Gal(b1-4)GlcNAc(b1-2)Man(a1-3)[GlcNAc(b1-2)Man(a1-6)]Man(b1-4)GlcNAc(b1-4)GlcNAc
Method in brief: as §1

[26] = target: Gal(b1-4)GlcNAc(b1-2)[Gal(b1-4)GlcNAc(b1-4)]Man(a1-3)[GlcNAc(b1-4)][Gal(b1-4)GlcNAc(b1-2)Man(a1-6)]Man(b1-4)GlcNAc(b1-4)GlcNAc
Method in brief: as §1

[27] = target: Gal(b1-4)GlcNAc(b1-2)[Gal(b1-4)GlcNAc(b1-4)]Man(a1-3)[GlcNAc(b1-4)][Gal(b1-4)GlcNAc(b1-2)[Gal(b1-4)GlcNAc(b1-6)]Man(a1-6)]Man(b1-4)GlcNAc(b1-4)GlcNAc
Method in brief: as §1

[28] = target: Gal(b1-4)GlcNAc(b1-2)[Gal(b1-4)GlcNAc(b1-6)]Man(a1-6)[GlcNAc(b1-4)][Gal(b1-4)GlcNAc(b1-2)Man(a1-3)]Man(b1-4)GlcNAc(b1-4)GlcNAc
Method in brief: as §1

[29] = target: Gal(b1-4)GlcNAc(b1-3)GalNAc
Method in brief: as §1

[30] = target: Gal(b1-4)GlcNAc(b1-3)[Gal(b1-4)GlcNAc(b1-6)]GalNAc
Method in brief: as §1

[31] = target: GalNAc(a1-3)GalNAc(b1-3)Gal(a1-4)Gal(b1-4)Glc
Method in brief: as §1

[32] = target: GlcNAc(b1-2)Man(a1-3)[GlcNAc(b1-4)][GlcNAc(b1-2)Man(a1-6)]Man(b1-4)GlcNAc(b1-4)GlcNAc
Method in brief: as §1

[33] = target: GlcNAc(b1-3)[GlcNAc(b1-6)]GlcNAc(b1-4)GlcNAc
Method in brief: as §1

[34] = target: GlcNAc(b1-4)[GlcNAc(b1-6)]GalNAc
Method in brief: as §1

[35] = target: GlcNAc6S(b1-3)Gal(b1-4)GlcNAc
Method in brief: as §1

[36] = target: Man(a1-2)Man(a1-2)Man(a1-6)[Man(a1-3)]Man
Method in brief: as §1

[37] = target: Man(a1-2)Man(a1-3)[Man(a1-2)Man(a1-6)]Man(a1-6)[Man(a1-2)Man(a1-2)Man(a1-3)]Man
Method in brief: as §1

[38] = target: Man(a1-2)Man(a1-3)[Man(a1-2)Man(a1-6)]Man(a1-6)[Man(a1-2)Man(a1-2)Man(a1-3)]Man(b1-4)GlcNAc(b1-4)GlcNAc
Method in brief: as §1

[39] = target: Man(a1-2)Man(a1-6)[Man(a1-3)]Man(a1-6)[Man(a1-2)Man(a1-2)Man(a1-3)]Man
Method in brief: as §1

[40] = target: Man(a1-2)Man(a1-6)[Man(a1-3)]Man(a1-6)[Man(a1-2)Man(a1-2)Man(a1-3)]Man(b1-4)GlcNAc(b1-4)GlcNAc
Method in brief: as §1

B1: MCI4 (Toxoplasma gondii), Q9XZH7 (protein)
chain: MRASLPVHLVVCTQLSAVWFGVAKAHGGHRLEPHVPGFLQGFTDITPAGDDVSANVTSSEPAKLDLSCVHSDNKGSRAPTIGEPVPDVSLEQCAAQCKAVDGCTHFTYNDDSKMCHVKEGKPDLYDLTGGKTASRSCDRSCFEQHVSYEGAPDVMTAMVTSQSADCQAACAADPSCEIFTYNEHDQKCTFKGRGFSAFKERGVLGVTSGPKQFCDEGGKLTQEEMEDQISGCIQLSDVGSMTADLEEPMEADSVGACMERCRCDGRCTHFTFNDNTRMCYLKGDKMQLYSSPGDRTGPKSCDSSCFSNGVSYVDDPATDVETVFEISHPIYCQVICAANPLCTVFQWYASEAKCVVKRKGFYKHRKTGVTGVTVGPREFCDFGGSIRDREEADAVGSDDGLNAEATMANSPDFHDEVECVHTGNIGSKAQTIGEVKRASSLSECRARCQAEKECSHYTYNVKSGLCYPKRGKPQFYKYLGDMTGSRTCDTSCLRRGVDYSQGPEVGKPWYSTLPTDCQVACDAEDACLVFTWDSATSRCYLIGSGFSAHRRNDVDGVVSGPYTFCDNGENLQVLEAKDTE
[1]
  glycan array binding signal (z-score): -0.22
Fuc(a1-2)Gal(b1-4)GlcNAc
  glycan array binding signal (z-score): -0.204
[2]
  glycan array binding signal (z-score): -0.214
[3]
  glycan array binding signal (z-score): -0.206
[4]
  glycan array binding signal (z-score): -0.203
[5]
  glycan array binding signal (z-score): -0.21
[6]
  glycan array binding signal (z-score): -0.201
[7]
  glycan array binding signal (z-score): -0.225
Gal(b1-3)Gal(b1-4)GlcNAc
  glycan array binding signal (z-score): 5.93
Gal(b1-4)Glc6S
  glycan array binding signal (z-score): 5.04
[8]
  glycan array binding signal (z-score): 4.68
[9]
  glycan array binding signal (z-score): 7.5
[10]
  glycan array binding signal (z-score): 5.16
[11]
  glycan array binding signal (z-score): -0.213
Gal3S6S(b1-4)GlcNAc6S
  glycan array binding signal (z-score): -0.228
GlcNAc(b1-3)GalNAc
  glycan array binding signal (z-score): -0.203
[12]
  glycan array binding signal (z-score): -0.202
[13]
  glycan array binding signal (z-score): -0.213
[14]
  glycan array binding signal (z-score): -0.217
[15]
  glycan array binding signal (z-score): -0.217

B2: ConA (Canavalia ensiformis), P02866 (protein)
chain: MAISKKSSLFLPIFTFITMFLMVVNKVSSSTHETNALHFMFNQFSKDQKDLILQGDATTGTDGNLELTRVSSNGSPQGSSVGRALFYAPVHIWESSAVVASFEATFTFLIKSPDSHPADGIAFFISNIDSSIPSGSTGRLLGLFPDANVIRNSTTIDFNAAYNADTIVAVELDTYPNTDIGDPSYPHIGIDIKSVRSKKTAKWNMQNGKVGTAHIIYNSVDKRLSAVVSYPNADSATVSYDVDLDNVLPEWVRVGLSASTGLYKETNTILSWSFTSKLKSNEIPDIATVV
[1]
  glycan array binding signal (z-score): -0.286
[16]
  glycan array binding signal (z-score): -0.189
[17]
  glycan array binding signal (z-score): -0.056
[3]
  glycan array binding signal (z-score): -0.278
[18]
  glycan array binding signal (z-score): -0.245
[19]
  glycan array binding signal (z-score): -0.279
[20]
  glycan array binding signal (z-score): -0.245
[21]
  glycan array binding signal (z-score): 0.087
[22]
  glycan array binding signal (z-score): -0.274
[23]
  glycan array binding signal (z-score): -0.129
Gal(b1-4)GlcNAc
  glycan array binding signal (z-score): -0.225
[24]
  glycan array binding signal (z-score): -0.192
[25]
  glycan array binding signal (z-score): 0.311
[26]
  glycan array binding signal (z-score): -0.211
[27]
  glycan array binding signal (z-score): -0.196
[28]
  glycan array binding signal (z-score): -0.24
[29]
  glycan array binding signal (z-score): -0.228
[9]
  glycan array binding signal (z-score): -0.208
[30]
  glycan array binding signal (z-score): -0.214
[31]
  glycan array binding signal (z-score): -0.201
[32]
  glycan array binding signal (z-score): -0.108
[33]
  glycan array binding signal (z-score): -0.317
[34]
  glycan array binding signal (z-score): -0.264
[35]
  glycan array binding signal (z-score): -0.088
[36]
  glycan array binding signal (z-score): 4.9
[13]
  glycan array binding signal (z-score): 3.94
[37]
  glycan array binding signal (z-score): 7.48
[38]
  glycan array binding signal (z-score): 3.33
[39]
  glycan array binding signal (z-score): 7.39
[40]
  glycan array binding signal (z-score): 4.46

Reference: the supplement of paper PMC8728848
